Experimental data: PubChem BioAssay (NCI)
The panel holds about 83,000 compounds, 20% with a hit somewhere; the sample as a whole holds those more often.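 How to read the values: 0–100, growth inhibition (40 = 60% inhibited); 0, no net growth; -100 to 0, cell death (-40 = 40% of starting cells died; -100 = all dead).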 Calls of active or inactive are those of the source. Rule for the calls: active = growth percent below 10; inactive = the rest.

Key:
Assay in all cases: NCI-60 one-dose screen, 48 h (100 = growth as untreated, 0 = no growth, -100 = all killed)
Settings in all cases: 10 µM unless noted
HCT-15 colon = test system: HCT-15 colon
HT29 colon = test system: HT29 colon
SNB-75 CNS = test system: SNB-75 CNS
SNB-19 CNS = test system: SNB-19 CNS
U251 CNS = test system: U251 CNS
PC-3 prostate = test system: PC-3 prostate
SK-MEL-5 melanoma = test system: SK-MEL-5 melanoma
UACC-62 melanoma = test system: UACC-62 melanoma
LOX IMVI melanoma = test system: LOX IMVI melanoma
SK-MEL-28 melanoma = test system: SK-MEL-28 melanoma

Measured: growth

CCc1ccc(NC(=O)N[C@@H](Cc2cc(F)cc(F)c2)C(=O)N[C@@H]2C(=O)N3C[C@H](O)C[C@H]3C(=O)N3CCOC[C@H]3C(=O)N[C@@H](C)C(=O)N3C[C@H](C)C[C@H]3C(=O)O[C@H]2C)cc1
active: SNB-75 CNS 8.76%
inactive: HCT-15 colon 108% | HT29 colon 31.2% | SNB-19 CNS 20.2% | U251 CNS 24.8% | PC-3 prostate 14.4% | SK-MEL-5 melanoma 85% | UACC-62 melanoma 29.7% | LOX IMVI melanoma 41.6% | SK-MEL-28 melanoma 39.7%

Clc1ccc(N2CCN(CCCN3CCN(c4cccc(Cl)c4)CC3)CC2)cc1
active: SK-MEL-5 melanoma 1.8%
inactive: HCT-15 colon 40.2% | HT29 colon 34.7% | SNB-75 CNS 52.3% | SNB-19 CNS 63.3% | U251 CNS 55.2% | PC-3 prostate 45.3% | UACC-62 melanoma 58.9% | LOX IMVI melanoma 48.4% | SK-MEL-28 melanoma 84.6%

COc1ccc(NC(=O)Nc2ccc(-c3cccnc3)cc2N2CCC(CO)CC2)cc1
inactive: HCT-15 colon 43.7% | SNB-75 CNS 51.3% | SNB-19 CNS 49.3% | U251 CNS 33% | PC-3 prostate 83.7% | UACC-62 melanoma 68.7% | LOX IMVI melanoma 71.9% | SK-MEL-28 melanoma 18.7%
active: HT29 colon 9.77% | SK-MEL-5 melanoma -38.3%

O=C(Nc1ccccc1)Nc1ccc(C(=O)/C=C/c2ccc(N3CCCC3)cc2)cc1
inactive: HCT-15 colon 56.8% | HT29 colon 69.5% | SNB-75 CNS 41% | SNB-19 CNS 68% | U251 CNS 66% | PC-3 prostate 59.9% | SK-MEL-5 melanoma 45% | UACC-62 melanoma 42.2% | LOX IMVI melanoma 85.6% | SK-MEL-28 melanoma 51.1%

COC(=O)C(=Cc1ccccc1[N+](=O)[O-])C(=O)OC
inactive: HCT-15 colon 19.8% | HT29 colon 21.3% | SNB-75 CNS 33.5% | SNB-19 CNS 88.9% | U251 CNS 23.7% | PC-3 prostate 40.4% | SK-MEL-5 melanoma 49.1% | UACC-62 melanoma 19.6% | LOX IMVI melanoma 10.7% | SK-MEL-28 melanoma 36.4%

CCCOc1ccc(-c2nc(-c3ccc(N)cc3)cs2)cc1
inactive: HCT-15 colon 89.9% | HT29 colon 96.7% | SNB-75 CNS 98% | SNB-19 CNS 96.6% | U251 CNS 107% | PC-3 prostate 94.6% | SK-MEL-5 melanoma 100% | UACC-62 melanoma 97% | LOX IMVI melanoma 110% | SK-MEL-28 melanoma 132%

CCCCC(CCCCCC(CCCC)C1NC(C)Cc2cc(OC)c(OC)cc21)C1NC(C)Cc2cc(OC)c(OC)cc21 (stereo not given)
active: HCT-15 colon -95.5% | HT29 colon -86.3% | SNB-75 CNS -99.9% | SNB-19 CNS -69.8% | U251 CNS -94.7% | PC-3 prostate -60.8% | SK-MEL-5 melanoma -96.1% | UACC-62 melanoma -70% | LOX IMVI melanoma -99.1% | SK-MEL-28 melanoma -98%

O=C1CC(C(F)(F)F)Cc2nc3ccc(Br)cc3cc21 (stereo not given)
inactive: HCT-15 colon 89.9% | HT29 colon 98.2% | SNB-75 CNS 78.5% | SNB-19 CNS 92% | U251 CNS 92.2% | PC-3 prostate 82% | SK-MEL-5 melanoma 92.6% | UACC-62 melanoma 81.1% | LOX IMVI melanoma 91.1% | SK-MEL-28 melanoma 96.5%

C=C(C)[C@@H]1CC[C@]2(C(=O)O)CC[C@]3(C)[C@H](CC[C@@H]4[C@@]5(C)C/C(=C/c6ccco6)C(=O)C(C)(C)[C@@H]5CC[C@]43C)[C@@H]12
active: HCT-15 colon -65.6% [100 µM] | HT29 colon -56.2% [100 µM] | SNB-75 CNS -70.3% [100 µM] | SNB-19 CNS -51.5% [100 µM] | U251 CNS -58.6% [100 µM] | PC-3 prostate -49.3% [100 µM] | SK-MEL-5 melanoma -73.5% [100 µM] | UACC-62 melanoma -97.6% [100 µM] | LOX IMVI melanoma -60.6% [100 µM] | SK-MEL-28 melanoma -64.7% [100 µM]

O=C(N/N=C/c1c(Cl)cccc1Cl)c1cccc(Nc2ccnc(C(F)(F)F)c2)c1
inactive: HCT-15 colon 78.5% | HT29 colon 96.7% | SNB-75 CNS 93.7% | SNB-19 CNS 85.7% | U251 CNS 89.6% | PC-3 prostate 77% | SK-MEL-5 melanoma 54.6% | UACC-62 melanoma 72.5% | LOX IMVI melanoma 83.7% | SK-MEL-28 melanoma 99.3%

CCc1ccc(-c2ccc(COc3ccc(CC4SC(=O)NC4=O)cc3)cc2)cc1 (stereo not given)
inactive: HCT-15 colon 56.4% | HT29 colon 103% | SNB-75 CNS 76.2% | SNB-19 CNS 87.1% | U251 CNS 72.8% | PC-3 prostate 65.6% | SK-MEL-5 melanoma 39.8% | UACC-62 melanoma 60.2% | LOX IMVI melanoma 63.3% | SK-MEL-28 melanoma 85%

C=C(C)[C@@H]1CC[C@]2(C(=O)OC)CC[C@]3(C)[C@H](CC[C@@H]4[C@@](C)(CCc5nn[nH]n5)[C@H](C(=C)C)CC[C@]43C)[C@@H]12
active: HCT-15 colon 6.32% [100 µM] | HT29 colon -16.1% [100 µM] | SNB-75 CNS -77.8% [100 µM] | SNB-19 CNS -5.69% [100 µM] | U251 CNS -26.5% [100 µM] | PC-3 prostate 5.02% [100 µM] | SK-MEL-5 melanoma -73.7% [100 µM] | UACC-62 melanoma -72.8% [100 µM] | LOX IMVI melanoma -90.9% [100 µM] | SK-MEL-28 melanoma -63% [100 µM]
